Screening results from PubChem BioAssay.
Shown are actives, neighbours in structure and some others; about 4% of the full set was active somewhere.
UGM FP inh: Mtb UDP-galactopyranose mutase inhibition; P9WIQ1; purified UGM, fluorescence polarization probe displacement; inhibition, % at 10 µM; 320,000 compounds, 0.06% hits; in the data active means inhibition above about 10%, passing the limit was not always enough
FBA Mtb inh: Mtb fructose-bisphosphate aldolase inhibition | purified M. tuberculosis FBA, fluorescence read-out | inhibition, % at 1 µM | 360,000 compounds, 2.3% hits | AID 588726; in the data active means inhibition above about 27%;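 further: 0% = vehicle and 100% = reference inhibitor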
Rv3671c inh: Rv3671c (M. tuberculosis) protease inhibition; 320,000 compounds, 0.048% hits; AID 2606; inhibition, % at 5.96 µM; in the data active means inhibition above about 38%;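 further: extracellular domain of Rv3671c used as enzyme; 0% = enzyme with DMSO and 100% = no enzyme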
RecA splice inh: blocks M. tuberculosis RecA intein splicing. cell-free RecA intein splicing, fluorescence. P9WHJ3. inhibition, % (concentration not given with the values). 290,000 compounds, 0.75% hits. AID 2221; in the data active means inhibition above about 30%;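 further: 0% = vehicle wells and 100% = reference inhibitor control wells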
GDH-TPI inh: inhibits GDH-TPI coupling enzymes, artifact for Mtb FBA screen; AID 588335; 360,000 compounds, 1.2% hits; GDH-TPI coupled enzyme counterscreen, NADH absorbance; inhibition, % at 4.8 µM; in the data active means inhibition above about 30%;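 further: 0% = DMSO wells and 100% = wells lacking the enzyme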
Mtb bLac sens: beta-lactam sensitization of Mtb H37Rv. inhibition, % at 25 µM. M. tuberculosis H37Rv growth with meropenem, percent inhibition. 330,000 compounds, 0.27% hits. AID 434955; call rule not given here;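 further: growth measured after seven days incubation then overnight dye step; 0% = bacteria only wells and 100% = bacteria with antibiotic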
The depositor's hits bear a star; i = inactive; / = not tested or not shown; + = active, no number; ! = a repeat was not active.

SMILES	UGM FP inh	FBA Mtb inh	Rv3671c inh	RecA splice inh	GDH-TPI inh	Mtb bLac sens
Cc1noc(NS(=O)(=O)c2ccc(NC(=O)c3cnc4scc(C)n4c3=O)cc2)c1C	4	-2	3	0	49*	1
COc1ccc(CSc2nc(C)[nH]c2[N+](=O)[O-])cc1[N+](=O)[O-]	-3	-10	-8	-1	42*	0
Cc1cc(OCc2cn(CC(=O)c3ccc(O)cc3)nn2)ccc1[N+](=O)[O-]	/	0	/	/	41*	/
CCc1cccc(CC)c1N1C(=O)C2=C(SCCCS2)C1=O	/	-6	/	/	5	/
CCOC(=O)c1ccc(Nc2c(OCC)c(=O)c2=O)cc1	-1	-3	1	0	35*	10
COc1ccc2[nH]c(=O)c(CN(CCO)C(=O)c3cccs3)cc2c1	2	8	-1	/	7	0
Cc1cc(OCC(=O)N2CCC(C(=O)O)(c3ccccc3)CC2)c2c(C)c(C)c(=O)oc2c1	-1	64*	-12	10	-1	-4
CCOCCCn1c(=NC(=O)c2ccco2)c(C(=O)OCC)cc2c(=O)n3cccc(C)c3nc21	2	+	1	-177	17	0
O=[N+]([O-])c1ccc(SCCc2ccncc2)cc1	3	-3	-3	-5	42*!	-6
N#Cc1c(N)n(-c2ccc(C(=O)O)cc2)c2nc3ccccc3nc12	1	+	-21	-247	20	1
COc1cc(CNC[C@H]2O[C@@H](n3ccc(N)nc3=O)[C@H](O)[C@@H]2O)ccc1OCc1cccc(Cl)c1	/	7	/	/	5	/
C[C@H]1CN([C@@H](C)CO)C(=O)c2cc(Br)cnc2O[C@H]1CN(C)Cc1ccc(Oc2ccccc2)cc1	/	2	/	/	-9	/
CCOc1ccc(Nc2oc(-c3ccc(Cl)cc3)nc2C#N)cc1	2	2	0	-2	9	28
COc1cc(/C=C/C(=O)Nc2ccc(S(=O)(=O)Nc3onc(C)c3C)cc2)cc(OC)c1OC	/	0	/	/	39*	/
Cc1nc(NC(=O)c2cc3ccccc3o2)sc1C	-1	-1	4	/	31*	-8
Cc1ccc(C(=O)N2CCN(c3ccc(C(F)(F)F)cn3)CC2)cc1	0	4	9	0	0	0
COc1ccccc1N1CCN(C(=O)CSc2nc(-c3ccco3)cc(C(F)(F)F)n2)CC1	-1	0	-6	10	32*	15
CCc1nc2ccc(C(=O)NCCc3c[nH]c4ccccc34)cn2c1N(C)Cc1ccc(N(C)C)cc1	/	-3	/	/	9	/
O=C1CS/C(=N/N=C/c2ccncc2)N1	1	-3	0	0	30	-2
FC(F)(F)Oc1ccccc1C(c1nnnn1Cc1ccccc1)N1CCN(C/C=C/c2ccccc2)CC1 (stereo unspecified)	/	-1	/	/	/	/
CCC(C)(C)NC(=O)CN(C(=O)CNS(=O)(=O)c1ccc(F)cc1)c1ccc2c(c1)OCCO2	0	1	1	2	-6	2
COc1cc(NC(=O)CCCNC(=O)Cn2cnc3sc(C)c(C)c3c2=O)cc(OC)c1OC	0	1	5	1	7	-4
CN(C)/C=C/c1onc(-c2ccccc2Cl)c1C#N	1	-2	-9	4	43*	6
CCOC(=O)c1cc(NC(=O)c2ccccc2)c(=O)oc1-c1ccccc1	1	2	-9	-1	33*	11
CC(C)C[C@@H](CNC(=O)OC(C)(C)C)NC(=O)c1nc[nH]c1C(=O)N[C@@H](CC(C)C)C(=O)CNC[C@H](CC(C)C)NC(=O)c1nc[nH]c1C(=O)N[C@@H](Cc1c[nH]c2ccccc12)C(=O)OC(C)(C)C	-1	1	-22	/	11	8
SMILES	UGM FP inh	FBA Mtb inh	Rv3671c inh	RecA splice inh	GDH-TPI inh	Mtb bLac sens
CCNC(=O)c1cc2c(=O)n3cccc(C)c3nc2n(Cc2ccc(C)cc2)c1=N	3	112*	4	i	4	100
O=c1[nH]c(=S)n(-c2ccc(F)cc2)c(O)c1/C=N/N1CCOCC1	-3	-1	-3	-4	31*	-7
O=C(Nc1ccc(S(=O)(=O)N2CCOCC2)cc1)c1ccc([N+](=O)[O-])o1	0	-1	-2	-3	32*	98
c1ccc(-c2c3ccccc3nc3[nH]c4ccccc4c23)cc1	0	31*	-18	-4	13	23
Cc1cc(NCc2ccco2)nc2cc(O)ccc12	1	124*	3	-54	10	-4
CN(C)c1nc(N)c([N+](=O)[O-])c(NCc2ccccc2)n1	4	0	-5	0	42*	2
Nc1nn(-c2ccccc2)nc1C(=O)OCc1ccccc1	0	177*	-18	-3	6	4
O=C(C=Cc1ccco1)c1ccc([N+](=O)[O-])cc1	/	-2	/	/	21	/
CN(C)S(=O)(=O)Nc1ccc(Cc2ccncc2)cc1	/	-3	/	/	-4	/
C(C#CCN1CCOCC1)#CCN1CCOCC1	/	2	/	/	3	/
COC(=O)c1ccc(N=NN2CCCCCC2)cc1	0	4	-3	6	32*	2
CC(/C=N/Nc1nnc(C)c(=O)[nH]1)=C\c1ccccc1	0	-3	-7	-1	32*	6
COc1ccc(CNC(=S)NCc2ccc(Cl)cc2)cc1OC	-1	0	1	-2	2	-3
COC(=O)C1(C)Cc2cc(OC(C)=O)c(OC(C)=O)cc2N1 (stereo unspecified)	-1	/	2	61*	/	1
O=C(CSc1n[nH]c(-c2ccncc2)n1)Nc1ccc(Cl)c(Cl)c1	0	6	-14	2	7	25
Cc1cc(Nc2ccc3c(c2)OCCO3)c2ccccc2n1	/	-2	-4	1	15	1
CCOC(=O)C1=CCN(S(=O)(=O)c2ccccc2C)C1c1ccc(F)cc1 (stereo unspecified)	/	4	/	/	/	/
CCN(CC)c1nc2c(c(=O)[nH]c(=O)n2C)n1CCOc1ccccc1	-2	0	11	-3	3	-6
COCCn1c(Cc2ccccc2)nnc1SCC(=O)N1CCCC1=O	3	3	-8	/	6	-4
COc1cc(C(=O)NN=Cc2ccc(N(CCCl)CCCl)cc2)cc(OC)c1OC	/	9	/	/	61*	/
O=C(O)CCn1cc(C2CC(c3ccccc3)=NN2c2ccccc2)c(-c2ccccc2)n1 (stereo unspecified)	-5	+	18	-81	9	4
COc1cc(/C=C/C(=O)OCC(=O)N2CCc3ccccc3C2)ccc1O	1	3	0	3	57*	-2
CCN1CCCC1CNc1ncnc2c1[nH]c1ccc(Cl)cc12 (stereo unspecified)	0	10	-2	1	5	-18
CC(N)C(=O)NC(C(=O)NC(C)C(=O)Nc1cccc2ccccc12)C(C)C (stereo unspecified)	/	10	/	/	18	/
CC1CN(S(=O)(=O)c2ccccc2)C(C)N1C(=O)N1CCOCC1 (stereo unspecified)	-2	3	1	-1	-2	-2
